# Results: PubChem BioAssay (NCATS)
# Results filed as inconclusive are left out. A call without a number means that no potency is given here. Calls of active or inactive are those of the source. Unless noted, the call rests on the fitted dose curve; in most records, active means well fitted curve in the direction sought with a large enough effect; inconclusive means small, poorly fitted or top-dose-only effect, or another doubt; inactive means no such curve, though single readings can be large; an effect the other way counts as inactive or inconclusive.
# How the values were obtained:
# [1] = target: Cytochrome P450 3A4 (Homo sapiens) (UniProt P08684); assay: qHTS Assay for Inhibitors and Substrates of Cytochrome P450 3A4 (AID 884); further: nearly all actives have a fitted effect of over 50% in size; further: potency means the concentration at half of the fitted maximal effect
# Summary of the method: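 Luminescent readout of luciferin produced by CYP3A4 (20 nM) dealkylation of Luciferin-PPXE, 25 uM (its KM). NADPH-driven reaction ran 60 min at RT after 10 min compound preincubation; data scaled to 57 uM ketoconazole as 100% inhibition.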
# [2] = Confirmation and Secondary Assay for Modulators of Hemoglobin Beta Chain Splicing at IVS2 654 locus (AID 910);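 further: HeLa cells stably carrying EGFP split by mutant beta-globin IVS2-654 intron; per-well total GFP intensity by laser scanning cytometry after 2-day treatment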
# Summary of the method: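 Readout: per-well total peak green fluorescence (488 nm ex, 500–520 nm em) from objects 5–250 µm, reflecting correct splicing of an EGFP-654 reporter. Compounds were applied for 2 days at 37 °C to overnight-plated HeLa EGFP-654 cells; controls were DMSO and 500 nM IVS2-654 PNA.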
# [3] = Confirmation and Secondary Assay for Modulators of Hemoglobin Beta Chain Splicing at IVS2 705 locus (AID 930);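 further: HeLa cells stably expressing the EGFP-705 splicing reporter; GFP fluorescence per well restored by corrected splicing of the IVS2-705 intron in EGFP; series mostly up to about 46 µM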
# Summary of the method: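 Secondary splice-site specificity test uses HeLa expressing CMV-driven EGFP interrupted by IVS2-705; cells were treated 2 days at 37C with 500 nM antisense PNA as positive control.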
# [4] = target: Ubiquitin carboxyl-terminal hydrolase 1 (Homo sapiens) (UniProt O94782); assay: Inhibitors of USP1/UAF1: Pilot qHTS (AID 504865);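 further: rhodamine fluorescence freed from ubiquitin-rhodamine substrate followed over time; top concentration of the series differs between compounds; nearly all actives have a fitted effect of over 35% in size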
# Summary of the method: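 USP1/UAF1 complex (1nM) preincubated with compound 15 min at room temperature, then Ub-Rho substrate (150nM final) added. Fluorescence read kinetically at 480/540 nm, 6 reads every 60 seconds. Buffer: 50mM HEPES pH 7.8, 0.5mM EDTA, 0.1 mg/ml BSA, 1mM TCEP, 0.01% Tween-20.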
# [5] = target: Cytochrome P450 3A4 (Homo sapiens) (UniProt P08684); assay: qHTS Assay for Activators of Cytochrome P450 3A4 (AID 885); further: nearly all actives have a fitted effect of over 65% in size
# Summary of the method: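 Luminescent readout of luciferin formed from 25 uM Luciferin-PPXE (KM level) by 20 nM CYP3A4 in 200 mM KPO4, with 60 min NADPH-driven reaction at room temperature after 10 min compound exposure. Ketoconazole (57 uM) defined 100% inhibition.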
# [6] = target: Mitogen-activated protein kinase 10 (Mus musculus) (UniProt Q61831); assay: JNK3 AlphaScreen Assay (AID 530; active means well fitted curve in either direction with a large enough effect, not every such curve was filed as active;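 further: kinase came from lysate of stimulated human HepG2 cells; signal reports phosphorylation of biotinylated GST-cJun 1-79 at Ser73 with 10 µM ATP; series mostly up to about 57 µM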)
# Summary of the method: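 qHTS titrations with 15 min compound pre-incubation before adding ATP (10 uM final). Read-out: AlphaScreen of Ser73-phosphorylated biotin-GST-cJun using HepG2 lysate JNK3 activated by IL-1β and TNFα.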
# Cytochrome P450 3A4 (Homo sapiens), sequence (P08684 whole entry, looked up): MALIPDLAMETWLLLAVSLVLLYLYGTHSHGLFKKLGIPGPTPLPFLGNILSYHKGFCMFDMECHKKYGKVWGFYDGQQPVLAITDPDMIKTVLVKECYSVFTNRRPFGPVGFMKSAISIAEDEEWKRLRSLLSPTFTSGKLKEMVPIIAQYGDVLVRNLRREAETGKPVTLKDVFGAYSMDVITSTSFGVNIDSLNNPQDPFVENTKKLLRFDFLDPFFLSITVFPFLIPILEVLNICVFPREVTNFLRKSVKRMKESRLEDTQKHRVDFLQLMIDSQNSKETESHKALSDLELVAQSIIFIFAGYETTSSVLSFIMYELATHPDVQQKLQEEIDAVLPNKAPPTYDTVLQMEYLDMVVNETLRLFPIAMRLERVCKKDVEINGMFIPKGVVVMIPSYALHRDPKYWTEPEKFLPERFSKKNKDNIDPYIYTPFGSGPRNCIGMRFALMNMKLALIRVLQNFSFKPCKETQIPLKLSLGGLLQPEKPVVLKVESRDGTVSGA
# Ubiquitin carboxyl-terminal hydrolase 1 (Homo sapiens), sequence (O94782 whole entry, looked up): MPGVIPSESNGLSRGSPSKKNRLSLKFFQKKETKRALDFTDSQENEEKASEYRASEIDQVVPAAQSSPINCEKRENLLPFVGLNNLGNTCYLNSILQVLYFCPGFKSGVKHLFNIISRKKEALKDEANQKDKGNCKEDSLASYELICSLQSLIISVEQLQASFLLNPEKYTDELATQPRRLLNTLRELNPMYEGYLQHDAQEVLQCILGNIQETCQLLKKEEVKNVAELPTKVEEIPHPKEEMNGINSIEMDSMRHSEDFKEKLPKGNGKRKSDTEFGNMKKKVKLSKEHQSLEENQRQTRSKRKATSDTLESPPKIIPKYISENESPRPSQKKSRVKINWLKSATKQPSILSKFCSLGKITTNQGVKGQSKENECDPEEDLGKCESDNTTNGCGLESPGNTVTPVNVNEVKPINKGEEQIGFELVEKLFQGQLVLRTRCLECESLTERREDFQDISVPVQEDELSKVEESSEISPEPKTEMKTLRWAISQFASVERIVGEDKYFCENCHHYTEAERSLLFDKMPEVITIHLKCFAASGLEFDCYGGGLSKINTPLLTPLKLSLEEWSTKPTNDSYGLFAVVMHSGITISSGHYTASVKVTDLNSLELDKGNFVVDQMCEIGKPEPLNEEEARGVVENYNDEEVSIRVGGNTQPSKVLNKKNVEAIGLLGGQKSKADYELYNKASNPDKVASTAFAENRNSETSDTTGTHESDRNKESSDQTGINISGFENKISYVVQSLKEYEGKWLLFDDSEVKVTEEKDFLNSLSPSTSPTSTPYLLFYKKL
Compound,Potency [1],outcome [2],outcome [3],Potency [4],Potency [5],outcome [6]
Nc1ncnc2c1nc(Br)n2C1OC(CO)C(O)C1O (centres undefined),inactive,inactive,inactive,inactive,,
COC1=CC(=O)C=C(OC)C1=O,,inactive,inactive,inactive,inactive,
CC1CC2C(C(O)C[C@]3(C)C2CC[C@]3(O)C(=O)CO)[C@]2(C)C=CC(=O)C=C12 (some centres undefined),,inactive,inactive,inactive,inactive,
O=C1OC(C(O)CO)C(O)=C1O (centres undefined),inactive,inactive,inactive,inactive,,
COc1ccc(-c2cc(=O)c3c(OC(C)=O)cc(OC(C)=O)cc3o2)cc1,25.1 µM (active),inactive,inactive,inactive,,
CC(CCC(=O)O)C1CCC2C3C(=O)CC4CC(=O)CC[C@@]4(C)C3CC(=O)[C@]12C (some centres undefined),inactive,inactive,inactive,inactive,,
C[C@@]12CCC(OC(=O)c3ccccc3)CC1CCc1ccccc12 (some centres undefined),inactive,inactive,inactive,inactive,,
CC1c2cccc(O)c2C(O)=C2C(=O)[C@]3(O)C(O)=C(C(N)=O)C(=O)C(N(C)C)C3C(O)C21 (some centres undefined),inactive,inactive,inactive,inactive,,
CO[C@@]1(NC(=O)Cc2cccs2)C(=O)N2C(C(=O)O)=C(COC(N)=O)CSC21 (some centres undefined),inactive,inactive,inactive,inactive,,
O=C(O)/C=C/C=C/c1ccccc1,inactive,inactive,inactive,inactive,,
CC1CC[C@@]23CCC4(C)[C@@]5(C)CCC6C(C)(C)C(=O)CC[C@@]6(C)C5C=C[C@@]4(OC2=O)C3C1C (some centres undefined),inactive,inactive,inactive,inactive,,
C=C1C(=O)C23C(O)C1CCC2[C@]12COC3(O)C(O)C1C(C)(C)CC[C@H]2O (some centres undefined),inactive,inactive,inactive,inactive,,
CC1(C)CC[C@]2(C(=O)O)CC[C@@]3(C)C(=CCC4[C@@]5(C)CCC(O)C(C)(C)C5CC[C@@]43C)C2C1 (some centres undefined),inactive,inactive,inactive,inactive,,
O=C(O)c1cc2ccccc2[nH]1,inactive,inactive,inactive,inactive,,
COc1ccc(-c2c(O)c3c(OC)c4c(cc3oc2=O)OC(C)(C)CC4)cc1,,inactive,inactive,inactive,inactive,
CSCCC(N)C(=O)NC(CC(C)C)C(=O)NC(Cc1ccccc1)C(=O)O (centres undefined),inactive,inactive,inactive,inactive,,
O=C1C=CC2=C3c4cc(O)c(O)cc4C[C@]3(O)COC2=C1,inactive,inactive,inactive,inactive,,
Nc1nc(=O)n(C2OC(CO)C(O)C2O)cc1Cl (centres undefined),inactive,inactive,inactive,inactive,,
OCC(O)C(O)C(O)C(O)C(O)CO (centres undefined),inactive,inactive,inactive,inactive,,
CC1O[C@@H](O[C@@H]2C(O)C[C@H](O[C@@H]3C(O)C[C@@H](OC4CC[C@@]5(C)C6CC[C@]7(C)C(C8=CC(=O)OC8)CC[C@@]7(O)C6CC[C@@H]5C4)OC3C)OC2C)CC(O)[C@H]1O (some centres undefined),inactive,inactive,inactive,inactive,,
COc1ccc(C2COc3c(ccc(O)c3OC)C2)c(OC)c1O (centres undefined),,inactive,inactive,inactive,inactive,
Nc1ncnc2c1[nH]c(=O)n2C1CC(O)C(CO)O1 (centres undefined),inactive,inactive,inactive,inactive,,
NC(N)=N/N=C\c1c(Cl)cccc1Cl,inactive,inactive,inactive,inactive,,
COC(=O)CC1[C@@]2(C)C[C@]34OC5(C)OC6(C7CC(=O)OC(c8ccoc8)[C@]7(C)CCC6(O5)[C@]13C)C(OC(C)=O)[C@]4(OC(C)=O)C2OC(C)=O (some centres undefined),,inactive,inactive,inactive,inactive,

Compound,Potency [1],outcome [2],outcome [3],Potency [4],Potency [5],outcome [6]
COC(=O)CC1[C@@]2(C)C[C@@]34OC5(C)OC6(CC[C@@]7(C)C(c8ccoc8)OC(=O)C(C(C)=O)C7[C@]6(O5)C(O)[C@@]3(O)C2O)[C@]14C (some centres undefined),,inactive,inactive,inactive,inactive,
Cc1cc(O)cc(=O)o1,,inactive,inactive,inactive,inactive,
Oc1ccc2c(c1)OCC1c3cc4c(cc3OC21)OCO4 (centres undefined),,inactive,inactive,inactive,inactive,
CC(=O)OC(C)(C)C1Cc2cc3ccc(=O)oc3cc2O1 (centres undefined),inactive,inactive,inactive,inactive,,
CC(=O)OC1CC[C@@]2(C)C3CC[C@@]4(C)C(CC5O[C@@]6(CCC(C)CO6)C(C)C54)C3CC[C@@H]2C1 (some centres undefined),inactive,inactive,inactive,inactive,,
CC1CCC2C(C)(C)C3CC12CC[C@]3(C)O (some centres undefined),inactive,inactive,inactive,inactive,,
CCC1OC(=O)C(C)[C@@H](O[C@H]2C[C@@](C)(OC)C(O)C(C)O2)C(C)[C@@H](O[C@@H]2OC(C)CC(N(C)C)C2O)[C@@](C)(O)CC(C)C2NC(COCCOC)O[C@H](C2C)[C@@]1(C)O (some centres undefined),inactive,inactive,inactive,inactive,,
Cc1cc(O)c(C)c(O)c1C(=O)O,inactive,inactive,inactive,inactive,,
CC1C(NC(=O)/C(=N/OC(C)(C)C(=O)O)c2csc(N)n2)C(=O)N1S(=O)(=O)O (centres undefined),inactive,inactive,inactive,inactive,,
CS(C)(=O)=O,,inactive,inactive,inactive,inactive,
COc1cc(C(C)=O)cc(OC)c1O,inactive,inactive,inactive,inactive,,
NC1C(O)OC(CO)[C@@H](O)[C@@H]1O[C@H]1O[C@@H](C(=O)O)C(O)C(O)C1O (some centres undefined),inactive,inactive,inactive,inactive,,
Cn1c(=O)[nH]c(=O)c2[nH]cnc21,inactive,inactive,inactive,inactive,,
CC(=O)c1ccc[nH]1,inactive,inactive,inactive,inactive,,
CCCC[C@@H]1C[C@H]1C(NC(=O)c1ccccc1)c1ccc(C(F)(F)F)cc1 (some centres undefined),,,,,,inactive
COc1ccc2nc3c(c(-c4ccccc4)c2c1)CCC3,,,,,,inactive
CCCC[C@@H]1C[C@H]1C(NS(=O)(=O)c1cccc2cccnc12)c1ccc(-c2ccccc2)cc1 (some centres undefined),,,,,,inactive
CNC1C(O)C(O[C@H]2C(O)[C@@H](OC3OC(CN)=CCC3N)[C@H](N)C[C@@H]2N)OC[C@]1(C)O (some centres undefined),,inactive,inactive,inactive,,
C=C1C([C@@]2(C)C(OC(C)=O)CC(=O)O[C@@](C)(COC(C)=O)C2CC(=O)OC)C(OC=O)C(OC(=O)C(O)C(C)CC)[C@]2(C)C(c3ccoc3)CC(=O)C12O (some centres undefined),,inactive,inactive,inactive,inactive,
CNCC(O)c1cccc(O)c1 (centres undefined),,inactive,inactive,inactive,,
OC1C=C2CCN3Cc4cc5c(cc4C(C1O)C23)OCO5 (centres undefined),,inactive,inactive,inactive,,
CCCC[C@@H]1C[C@H]1C(NC(=O)c1ccccc1)c1ccc(C(=O)OC)cc1 (some centres undefined),,,,,,inactive
CCCN1CC(CSC)C[C@H]2c3cccc4[nH]cc(c34)C[C@H]21 (some centres undefined),,inactive,inactive,inactive,,
NCC1O[C@H](O[C@@H]2C(O)[C@H](O[C@H]3OC(CO)C(O)C(N)C3O)[C@@H](N)C[C@H]2N)[C@@H](N)CC1O (some centres undefined),,inactive,inactive,inactive,,

Compound,Potency [1],outcome [2],outcome [3],Potency [4],Potency [5],outcome [6]
Cc1cc(=O)oc2cc(O)c(O)cc12,,inactive,inactive,inactive,inactive,
COC(=O)[C@@]1(Cc2ccc(OC)cc2)[C@H]2c3cc(C(=O)N(C)C)n(Cc4ccc(C)o4)c3C[C@H]2CN1C(=O)c1ccccc1,,,,,,inactive
O=c1c2cc(O)c(O)cc2oc2cc(O)c(C3OC(CO)C(O)C(O)C3O)c(O)c12 (centres undefined),,inactive,inactive,inactive,,
CCCC[C@H]1C[C@@H]1[C@@H]1N(C(C)=O)[C@H](c2cccc(OC)c2)CC12CC2,,,,,,inactive
NC(N)=Nc1nc(CSCC/C(N)=N\S(N)(=O)=O)cs1,,inactive,inactive,inactive,,
C=C1C(=O)OC2C1CC/C(C)=C/CCC1(C)OC21 (centres undefined),,inactive,inactive,inactive,inactive,
COc1ccc(-c2coc3cc(OC)cc(OC)c3c2=O)cc1,,inactive,inactive,inactive,inactive,
COc1cc(C2c3cc4c(cc3C(OC3OC5COC(C)O[C@@H]5C(O)C3O)C3COC(=O)C23)OCO4)cc(OC)c1O (some centres undefined),,inactive,inactive,inactive,,
CC(C)=C1C(=O)C(c2ccccc2)=C2CN3C(=O)N(CCc4ccccc4)C(=O)[C@]3(C)[C@H]21,,,,,,inactive
Cc1nnc(SCC2=C(C(=O)O)N3C(=O)C(NC(=O)Cn4cnnn4)[C@@H]3SC2)s1 (some centres undefined),,inactive,inactive,inactive,,
COC(=O)[C@@]1(Cc2ccc(F)cc2)[C@H]2c3cc(C(=O)N(C)C)n(Cc4ccc(OC)c(OC)c4)c3C[C@H]2CN1C(=O)c1ccccc1,,,,,,inactive
CNC1C(O)C2OC3OC(C)CC(=O)[C@@]3(O)O[C@H]2[C@H](NC)C1O (some centres undefined),,inactive,inactive,inactive,,
COC(=O)[C@@]1(Cc2ccc(OC)cc2)[C@H]2c3cc(C(=O)N(C)C)n(Cc4ccc(S(C)(=O)=O)cc4)c3C[C@H]2CN1C(=O)c1ccccc1,,,,,,inactive
COC(=O)C1(Cc2ccccc2)C=C2C(=C(c3ccccc3)C(=O)C2C)CN1 (centres undefined),,,,,,inactive
CCC/C=C(\CCC)C(NC(=O)c1ccco1)c1ccc(C(=O)OC)cc1 (centres undefined),,,,,,inactive
COC(=O)c1c(C)cc(O)cc1O,,inactive,inactive,inactive,inactive,
COC(=O)[C@H]1C[C@@H]1[C@H](NS(=O)(=O)c1ccc2ccccc2c1)c1ccccc1,,,,,,inactive
COc1ccc2c3c1OC1CC(O)C=C[C@@]31CCN(C)C2 (some centres undefined),,inactive,inactive,inactive,,
COC(=O)[C@@]1(Cc2ccc(OC)cc2)[C@H]2c3cc(C(=O)N4CCCC4)n(Cc4ccc(OC)c(OC)c4)c3C[C@H]2CN1C(=O)c1ccccc1,,,,,,inactive
COc1ccc(-c2cc(=O)c3cc(OC)ccc3o2)cc1,,inactive,inactive,inactive,inactive,
COCCn1c(C(=O)N(C)C)cc2c1C[C@H]1CN(C(=O)c3ccccc3)[C@@](Cc3ccc(F)cc3)(C(=O)OC)[C@@H]21,,,,,,inactive
COC(=O)[C@@]1(Cc2ccccc2)[C@H]2c3cc(C(=O)N4CCCC4)n(CCO)c3C[C@H]2CN1C(=O)c1ccccc1,,,,,,inactive
